Measurements published in PubChem BioAssay (NCATS).
Values joined by “and” are separate entries in the source; they are usually repeats but may differ in a detail not shown here. Equal entries are not always repeated. Unmarked numbers belong to inactive results. Records with an inconclusive call do not appear. Entries that show only a call come without a potency. Active and inactive are the calls of the source. Unless noted, calls follow the shape of the dose curve; as a rule, active = well fitted curve in the direction sought with a large enough effect; inconclusive = small, poorly fitted or top-dose-only effect, or another doubt; inactive = no such curve, though single readings can be large; an effect the other way counts as inactive or inconclusive.

Legend:
[1] = qHTS Assay for Identification of Small Molecule Inducers of Hypoxia Response (AID 2120; active = well fitted curve in the direction sought with a large enough effect in the signal ratio, with a control signal flat, not every such curve was filed as active; the % refers to the signal ratio)
Outline: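 Cell-based qHTS for reporter induction: hypoxia response element controlled beta-lactamase in ME-180 cells. Compounds incubated 17 h at 37 degrees C; activity from blue/green (460/530 nm) ratio, inducers ranked by AC50.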

[2] = Cell Viability - H-4-II-E (AID 543);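 also: cells exposed to compound for 40 hours; nearly all actives have a fitted effect of over 35% in size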
Outline: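 Cells seeded at 1500 per well and rested 5 hr; compounds added; 40 hr incubation at 37 °C; CellTiter-Glo added, 20 min at room temperature; luminescence read. Hill-equation fits gave AC50.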

[3] = biological target: Androgen receptor (Homo sapiens) (UniProt P10275); test: qHTS assay for small molecule agonists of androgen receptor signaling (AID 588515; active = well fitted curve in the direction sought with a large enough effect in the signal ratio, with a control signal flat; the % refers to the signal ratio); conditions: AR-UAS-bla HEK293, beta-lactamase ratio, agonist 16 h; active compounds read high
Chain of Androgen receptor (Homo sapiens) (P10275 whole entry, looked up): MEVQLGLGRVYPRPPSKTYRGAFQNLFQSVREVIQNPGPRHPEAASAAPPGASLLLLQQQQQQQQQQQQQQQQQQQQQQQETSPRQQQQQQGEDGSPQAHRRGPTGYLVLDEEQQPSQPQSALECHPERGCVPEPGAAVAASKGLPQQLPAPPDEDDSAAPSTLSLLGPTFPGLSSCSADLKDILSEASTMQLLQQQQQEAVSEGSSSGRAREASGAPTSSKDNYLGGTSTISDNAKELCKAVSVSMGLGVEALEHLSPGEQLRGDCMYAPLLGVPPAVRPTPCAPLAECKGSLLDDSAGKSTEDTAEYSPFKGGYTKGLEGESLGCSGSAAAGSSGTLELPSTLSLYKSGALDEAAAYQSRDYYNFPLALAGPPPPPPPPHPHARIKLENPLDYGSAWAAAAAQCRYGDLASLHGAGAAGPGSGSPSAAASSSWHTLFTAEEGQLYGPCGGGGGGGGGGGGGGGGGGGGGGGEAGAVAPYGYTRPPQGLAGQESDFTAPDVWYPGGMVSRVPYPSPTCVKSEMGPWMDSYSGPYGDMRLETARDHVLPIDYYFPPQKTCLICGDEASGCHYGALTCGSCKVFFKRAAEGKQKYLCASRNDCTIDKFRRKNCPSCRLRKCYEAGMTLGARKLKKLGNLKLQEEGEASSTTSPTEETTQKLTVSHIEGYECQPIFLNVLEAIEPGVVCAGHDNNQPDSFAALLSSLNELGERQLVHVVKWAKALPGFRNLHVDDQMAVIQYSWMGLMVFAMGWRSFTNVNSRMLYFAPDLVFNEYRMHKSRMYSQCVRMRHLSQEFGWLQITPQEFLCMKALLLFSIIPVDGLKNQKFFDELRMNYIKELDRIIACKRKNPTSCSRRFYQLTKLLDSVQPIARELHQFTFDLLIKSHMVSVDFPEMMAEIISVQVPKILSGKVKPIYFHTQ
Outline: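 Stimulation of an AR-responsive β-lactamase reporter in GripTite HEK293 cells was measured after 16 h compound exposure at 37 °C, via CCF4 fluorescence after 2 h RT. EC50 from Hill fits, normalized to R1881 at 30 nM.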

[4] = biological target: Androgen receptor (Homo sapiens) (UniProt P10275); test: qHTS assay for small molecule antagonists of androgen receptor signaling (AID 588516; active = well fitted curve in the direction sought with a large enough effect in the signal ratio, with a control signal flat, not every such curve was filed as active; the % refers to the signal ratio)
Outline: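 Cells were plated and incubated 5 h, compounds added in titration, then R1881 (10 nM final) as agonist. After 16 h at 37 C, CCF4 substrate was loaded for 2 h at room temperature and fluorescence measured.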

[5] = biological target: Cytochrome P450 3A4 (Homo sapiens) (UniProt P08684); test: qHTS Assay for Activators of Cytochrome P450 3A4 (AID 885); also: nearly all actives have a fitted effect of over 65% in size
Chain of Cytochrome P450 3A4 (Homo sapiens) (P08684 whole entry, looked up): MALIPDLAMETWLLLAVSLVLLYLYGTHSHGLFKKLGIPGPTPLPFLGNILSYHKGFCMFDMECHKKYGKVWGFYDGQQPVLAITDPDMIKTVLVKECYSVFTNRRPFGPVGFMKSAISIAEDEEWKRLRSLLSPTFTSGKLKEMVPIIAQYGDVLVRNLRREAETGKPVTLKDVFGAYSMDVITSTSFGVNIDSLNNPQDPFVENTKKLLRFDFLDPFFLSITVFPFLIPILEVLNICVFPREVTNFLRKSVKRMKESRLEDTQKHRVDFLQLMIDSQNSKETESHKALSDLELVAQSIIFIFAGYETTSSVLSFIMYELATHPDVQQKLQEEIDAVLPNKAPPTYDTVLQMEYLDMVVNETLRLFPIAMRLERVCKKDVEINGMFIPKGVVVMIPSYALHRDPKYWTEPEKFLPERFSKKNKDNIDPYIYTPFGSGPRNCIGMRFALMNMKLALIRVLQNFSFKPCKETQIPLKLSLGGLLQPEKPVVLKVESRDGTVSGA
Outline: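 CYP3A4 activity: Luciferin-PPXE O-dealkylation, 25uM substrate, 200mM KPO4, RT throughout. Read-out is luciferase luminescence; higher values reflect activation.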

[6] = qHTS assay to identify small molecules that stimulate interleukin-8 (IL-8) secretion (AID 651758; active = well fitted activation curve with a large enough effect in the signal ratio; the % refers to the signal ratio)
Outline: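 Compounds are added to THP-1 cells (2000 per well) and left 16 hrs at 37 C. A labeled anti-IL-8 antibody pair is then added, and IL-8 secretion is measured by time-resolved FRET after 1-3 hrs at room temperature.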

[7] = AP1 Signaling Pathway (AID 357; active = well fitted curve in either direction with a large enough effect, not every such curve was filed as active;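 also: ME-180 reporter cells stimulated with EGF at its EC50 level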)
Outline: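 A ratiometric CCF4 readout (405 nm excitation; 460 and 530 nm emission) quantified AP-1-driven beta-lactamase in ME-180 cells after 5 h with compound and EC50 EGF; AC50 values were derived for activators and inhibitors.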

[8] = biological target: Glucocorticoid receptor (Homo sapiens) (UniProt P04150); test: GR-GFP Redistribution (AID 450;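 active = compounds whose dose series gives a full or clear partial fitted curve of increased nuclear translocation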; also: potency is read from the fitted curve at half-maximal effect); conditions: U2OS GR-GFP nuclear translocation, laser cytometry, 2 h
Chain of Glucocorticoid receptor (Homo sapiens) (P04150 whole entry, looked up, the tested form may be a part): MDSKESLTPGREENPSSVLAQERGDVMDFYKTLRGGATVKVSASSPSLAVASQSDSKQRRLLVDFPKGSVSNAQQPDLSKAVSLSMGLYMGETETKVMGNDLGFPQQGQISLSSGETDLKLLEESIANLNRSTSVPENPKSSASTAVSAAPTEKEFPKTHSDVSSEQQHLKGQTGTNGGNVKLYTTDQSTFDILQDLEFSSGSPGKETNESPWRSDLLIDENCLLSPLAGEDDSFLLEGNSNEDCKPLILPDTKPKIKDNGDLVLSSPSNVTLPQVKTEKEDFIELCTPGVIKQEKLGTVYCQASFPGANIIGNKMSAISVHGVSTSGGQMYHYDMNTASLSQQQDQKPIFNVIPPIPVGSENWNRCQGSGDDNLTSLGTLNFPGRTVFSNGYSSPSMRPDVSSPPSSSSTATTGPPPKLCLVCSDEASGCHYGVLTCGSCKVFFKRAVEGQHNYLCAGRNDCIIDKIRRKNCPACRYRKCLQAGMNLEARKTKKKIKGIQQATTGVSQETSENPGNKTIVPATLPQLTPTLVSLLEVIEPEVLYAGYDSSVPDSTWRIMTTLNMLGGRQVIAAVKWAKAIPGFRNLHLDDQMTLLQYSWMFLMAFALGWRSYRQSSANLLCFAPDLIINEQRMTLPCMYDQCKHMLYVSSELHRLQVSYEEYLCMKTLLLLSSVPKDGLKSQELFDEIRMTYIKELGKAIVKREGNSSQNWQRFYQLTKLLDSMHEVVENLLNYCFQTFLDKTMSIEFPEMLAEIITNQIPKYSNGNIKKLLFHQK

[9] = Confirmation and Secondary Assay for Modulators of Hemoglobin Beta Chain Splicing at IVS2 654 locus (AID 910);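 also: HeLa cells stably carrying EGFP split by mutant beta-globin IVS2-654 intron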
Outline: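 HeLa cells stably expressing EGFP interrupted by β-globin IVS2-654 intron, seeded overnight in Opti-MEM/2% FCS, then treated 2 days at 37 °C. Restored splicing read as total peak GFP intensity per well by laser scanning cytometry (488 nm excitation, 500–520 nm emission); 500 nM antisense PNA as control.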

[10] = biological target: Ubiquitin carboxyl-terminal hydrolase 1 (Homo sapiens) (UniProt O94782); test: Inhibitors of USP1/UAF1: Pilot qHTS (AID 504865);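 also: rhodamine fluorescence freed from ubiquitin-rhodamine substrate followed over time; top concentration of the series differs between compounds; nearly all actives have a fitted effect of over 35% in size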
Chain of Ubiquitin carboxyl-terminal hydrolase 1 (Homo sapiens) (O94782 whole entry, looked up): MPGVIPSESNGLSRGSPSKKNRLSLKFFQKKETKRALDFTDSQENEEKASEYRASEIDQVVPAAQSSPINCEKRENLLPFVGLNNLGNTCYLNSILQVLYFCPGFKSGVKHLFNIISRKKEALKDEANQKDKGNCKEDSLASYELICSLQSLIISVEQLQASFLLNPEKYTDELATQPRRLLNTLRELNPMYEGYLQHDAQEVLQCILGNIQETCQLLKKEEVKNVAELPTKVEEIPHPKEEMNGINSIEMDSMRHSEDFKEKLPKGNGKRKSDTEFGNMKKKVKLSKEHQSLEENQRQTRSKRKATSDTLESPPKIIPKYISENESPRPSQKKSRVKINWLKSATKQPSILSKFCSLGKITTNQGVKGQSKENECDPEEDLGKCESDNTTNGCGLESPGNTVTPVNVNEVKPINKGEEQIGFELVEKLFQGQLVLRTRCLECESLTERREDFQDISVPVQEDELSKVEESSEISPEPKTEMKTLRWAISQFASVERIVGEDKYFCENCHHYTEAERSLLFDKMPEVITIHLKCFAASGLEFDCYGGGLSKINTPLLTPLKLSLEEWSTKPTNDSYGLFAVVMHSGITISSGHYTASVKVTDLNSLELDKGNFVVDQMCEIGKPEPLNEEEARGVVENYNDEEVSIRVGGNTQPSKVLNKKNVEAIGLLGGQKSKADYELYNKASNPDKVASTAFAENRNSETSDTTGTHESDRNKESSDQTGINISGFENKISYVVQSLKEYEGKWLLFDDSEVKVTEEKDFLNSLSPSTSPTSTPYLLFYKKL
Outline: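 In 50mM HEPES pH 7.8 containing 0.5mM EDTA, 1mM TCEP, 0.1 mg/ml BSA and 0.01% Tween-20, 1nM USP1/UAF1 is exposed to compound for 15 min, then Ub-Rho (150nM final) is added and fluorescence is read over time.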

[11] = Confirmation and Secondary Assay for Modulators of Hemoglobin Beta Chain Splicing at IVS2 705 locus (AID 930);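 also: HeLa cells stably expressing the EGFP-705 splicing reporter; GFP fluorescence per well restored by corrected splicing of the IVS2-705 intron in EGFP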
Outline: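 Assay measures total GFP intensity per well in HeLa EGFP-705 cells after 2 days with compound; mis-splicing normally truncates EGFP, so fluorescence indicates corrected splicing.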

[12] = biological target: Cytochrome P450 1A2 (Homo sapiens) (UniProt P05177); test: p450-cyp1a2 (AID 410; calls by dose curve)
Chain of Cytochrome P450 1A2 (Homo sapiens) (P05177 whole entry, looked up): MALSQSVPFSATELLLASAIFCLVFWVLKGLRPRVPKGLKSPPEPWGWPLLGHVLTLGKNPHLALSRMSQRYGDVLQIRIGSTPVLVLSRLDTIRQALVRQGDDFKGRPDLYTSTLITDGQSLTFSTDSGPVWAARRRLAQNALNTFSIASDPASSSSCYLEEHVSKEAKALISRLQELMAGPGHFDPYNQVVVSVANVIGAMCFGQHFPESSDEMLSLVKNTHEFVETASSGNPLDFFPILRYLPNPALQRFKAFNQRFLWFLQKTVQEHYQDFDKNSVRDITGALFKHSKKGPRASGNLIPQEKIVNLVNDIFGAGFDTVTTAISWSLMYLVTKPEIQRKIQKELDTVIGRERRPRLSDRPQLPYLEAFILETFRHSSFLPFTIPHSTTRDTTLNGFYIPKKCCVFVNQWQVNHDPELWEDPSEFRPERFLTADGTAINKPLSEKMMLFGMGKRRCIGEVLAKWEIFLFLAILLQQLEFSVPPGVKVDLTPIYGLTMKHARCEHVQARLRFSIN
Outline: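 O-Demethylation of luciferin 6' methyl ether by human CYP1A2 is monitored as luciferase luminescence. Substrate sits at Km (100uM); enzyme is 20nM. Values are scaled to 57 uM furafylline as maximal inhibition.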

[13] = Stat Signaling Pathway (AID 446; active = well fitted curve in either direction with a large enough effect, not every such curve was filed as active;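 also: ME-180 cervical cancer cells given 40 pM IL-6 alongside compound; SIE-controlled beta-lactamase reporter measured as 460/530 nm FRET emission ratio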)
Outline: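 Compound effects on IL-6-induced STAT reporter activity were measured in ME-180 cells. After overnight culture, cells were co-treated with 40 pM IL-6 for 5 hrs before beta-lactamase substrate loading at room temperature.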

[14] = biological target: Glucocorticoid receptor (Homo sapiens) (UniProt P04150); test: GR-EFC Redistribution (AID 451; calls by dose curve; also: potency is read from the fitted curve at half-maximal effect); conditions: CHO-K1 GR-EFC translocation, beta-gal luminescence, 2 h
Outline: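 CHO-K1 cells expressing nuclear EA and GR-ED fragments of b-gal; compounds titrated up to 46 uM final, 2 h at 37 C. GR nuclear translocation read as complemented b-gal luminescence after 1 h RT detection.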

[15] = biological target: ATP-dependent 6-phosphofructokinase (Trypanosoma brucei brucei) (UniProt O15648); test: qHTS Assay to Find Inhibitors of T. brucei phosphofructokinase: hit validation (AID 492961);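 also: luminescence reports ADP formed as PFK phosphorylates fructose-6-phosphate with ATP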
Chain of ATP-dependent 6-phosphofructokinase (Trypanosoma brucei brucei) (O15648 whole entry, looked up): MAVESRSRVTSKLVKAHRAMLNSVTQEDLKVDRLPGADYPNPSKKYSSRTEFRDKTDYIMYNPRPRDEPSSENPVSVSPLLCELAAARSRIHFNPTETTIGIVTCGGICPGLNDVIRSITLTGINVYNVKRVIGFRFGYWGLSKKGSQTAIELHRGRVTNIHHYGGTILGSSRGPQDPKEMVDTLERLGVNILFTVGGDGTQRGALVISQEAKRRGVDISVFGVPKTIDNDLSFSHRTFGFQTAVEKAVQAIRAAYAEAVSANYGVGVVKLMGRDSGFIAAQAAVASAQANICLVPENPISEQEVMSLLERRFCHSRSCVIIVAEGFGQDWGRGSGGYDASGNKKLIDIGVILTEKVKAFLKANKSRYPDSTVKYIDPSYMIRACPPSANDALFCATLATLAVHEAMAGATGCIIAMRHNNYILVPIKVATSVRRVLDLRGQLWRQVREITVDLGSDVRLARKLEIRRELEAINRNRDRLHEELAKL
Outline: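 Inhibition of parasite PFK is measured as reduced ADP formation, quantified via luciferase after ATP depletion. Assay used 0.1 mM ATP, 0.5 mM F6P, 1.25 nM enzyme, 45 min incubation.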

[16] = qHTS profiling for inhibitors of Plasmodium falciparum proliferation (AID 504749); also: nearly all actives have a fitted effect of over 60% in size; conditions: P. falciparum in erythrocytes, SYBR Green DNA, 72 h; at 12.8 µM (top of the series); parasite line A
Outline: (§1)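 Each compound contacts P. falciparum-infected red blood cells for 72 h at 37 C; lysis buffer (Tris, EDTA, saponin, Triton X, SYBR Green I) is added and fluorescence measured next morning; values normalized to controls.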

AS120 = test: as above; conditions: P. falciparum in erythrocytes, SYBR Green DNA, 72 h; series mostly up to 28.7 µM
Outline: as §1

ATS189 = test: as above; conditions: P. falciparum in erythrocytes, SYBR Green DNA, 72 h; series mostly up to 28.7 µM
Outline: as §1

CP203 = test: as above; conditions: P. falciparum in erythrocytes, SYBR Green DNA, 72 h; series mostly up to 28.7 µM
Outline: as §1

TAB113 = test: as above; conditions: P. falciparum in erythrocytes, SYBR Green DNA, 72 h; series mostly up to 28.7 µM
Outline: as §1

In the case of `ClC(Cl)(Cl)c1ccccc1`, the outcome [1] is reported as “inactive”.

With `COc1ccc(C=O)cc1OC` the outcome [1] was “inactive”.

For `O=[N+]([O-])c1ccc(Cl)c(Cl)c1`, the outcome [1] was “inactive”.

With `CCN(CC)c1ccccc1` the Potency [2] was “inactive”, the activation [3] was 12.2% and the Potency [4] was “inactive”.

For `COc1ccc(N)cc1`, the Potency [5] was “inactive” and the Potency [6] was “inactive”.

For `Clc1ccc(CO[C@@H](Cn2ccnc2)c2ccc(Cl)cc2Cl)cc1`, the outcome [7] was “inactive”, the Potency [8] was greater than 20.6 µM and the Potency [5] was “inactive”.

In the case of `Cc1ccc([N+](=O)[O-])cc1C`, the Potency [2] is reported as “inactive” and the Potency [6] is reported as “inactive”.

For `CCCC(=O)Cl`, the Potency [6] was “inactive”.

In the case of `ClC(Cl)=C(Cl)C(Cl)=C(Cl)Cl`, the Potency [2] is reported as “inactive” and the Potency [6] is reported as “inactive”.

In the case of `c1ccc(-c2ccccc2)cc1`, the activation [3] is reported as -1.76% and -0.536%, the Potency [4] is reported as “inactive” and the Potency [6] is reported as “inactive”.

In the case of `Clc1cccc(C(Cl)(Cl)Cl)n1`, the Potency [5] is reported as “inactive”, the activation [3] is reported as -4.18% and the Potency [4] is reported as “inactive”. For the same molecule, the Potency [6] was “inactive”.

In the case of `CC(C)c1cc2c(c(O)c1O)[C@]1(C(=O)O)CCCC(C)(C)C1CC2` (stereo partly drawn), the Potency [9] is reported as “inactive” and the Potency [10] is reported as “inactive”.

In the case of `C=C(C)C1CNC(C(=O)O)C1CC(=O)O` (stereo not drawn), the Potency [9] is reported as “inactive” and the Potency [11] is reported as “inactive”.

With `ClC(Cl)=C(Cl)Cl` the Potency [2] was “inactive” and the Potency [6] was “inactive”.

With `c1ccc(OP(Oc2ccccc2)Oc2ccccc2)cc1` the Potency [6] was “inactive”.

In the case of `CCCCOCCOP(=O)(OCCOCCCC)OCCOCCCC`, the Potency [2] is reported as “inactive” and the Potency [5] is reported as “inactive”.

For `C1CCC2CCCCC2C1` (stereo not drawn), the Potency [2] was “inactive”.

For `CC(C)c1c(CN(C)[C@@H](C)Cc2ccccc2)n(C)n(-c2ccccc2)c1=O`, the outcome [7] was “inactive”, the Potency [12] was “inactive” and the outcome [13] was “inactive”. The Potency [8] was greater than 20.6 µM, the Potency [14] was greater than 20.6 µM and the Potency [5] was “inactive”. For the same molecule, the Potency [15] was “inactive”, the activity, negative = inhibition [16] was 6.98% and the Potency (AS120) was “inactive”. For the same molecule, the Potency (ATS189) was “inactive”, the Potency (CP203) was “inactive” and the Potency (TAB113) was “inactive”.

With `CC(=O)[C@@H]1CC[C@H]2[C@H]3CC[C@H]4C[C@@H](O)CC[C@]4(C)[C@@H]3C(=O)C[C@@]12C` the outcome [7] was “inactive”, the outcome [13] was “inactive” and the Potency [10] was “inactive”.
